According to PubChem BioAssay:
Activity calls are given as the source filed them.

Experiments:
[1] = A549 cell viability effects, profiling panel, calcein-AM fluorescence, 48 h, basal (AID 1162); conditions: higher = more signal
[2] = adipocyte viability effects, profiling panel, cell-based, 3T3-L1 adipocytes, calcein-AM fluorescence, 48 h, basal (AID 1163); conditions: 3T3-L1 adipocytes viability, higher = more signal
[3] = HepG2 cell viability effects, profiling panel, calcein-AM fluorescence, 48 h, basal (AID 1164); conditions: higher = more signal
[4] = MM1S cell viability effects, profiling panel, calcein-AM fluorescence, 48 h, basal (AID 1165); conditions: higher = more signal;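 further: viability of MM1S multiple myeloma cells under basal unstimulated conditions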
[5] = basal RPMI8226 viability, no added stimulus, profiling panel, cell-based, calcein-AM fluorescence, 48 h, PK04 Diversity Set (AID 1166); conditions: RPMI8226 myeloma viability, higher = more signal;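 further: cells grown under basal conditions without added stimulus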
[6] = basal HepG2 mitochondrial membrane potential changes, profiling panel, cell-based, JC-1 fluorescence, 24 h, 100 nL compound (AID 1167); conditions: higher = more signal
[7] = basal 3T3-L1 adipocyte mitochondrial potential changes, profiling panel, cell-based, JC-1 fluorescence, 3T3-L1 adipocytes, 24 h, 100 nL compound (AID 1168); conditions: JC-1 mitochondrial fluorescence, higher = more signal, called active from +8 up or from −8 down
[8] = basal RPMI8226 mitochondrial membrane potential changes, profiling panel, cell-based, JC-1 fluorescence, 24 h, 100 nL compound (AID 1169); conditions: RPMI8226 myeloma, JC-1 mitochondrial potential fluorescence, higher = more signal
[9] = basal MM1S mitochondrial membrane potential changes, profiling panel, cell-based, JC-1 fluorescence, 24 h, 100 nL compound (AID 1170); conditions: higher = more signal
[10] = A549 lung cancer cell viability effects, profiling panel, resazurin fluorescence, 24 h, PK04 Diversity Set (AID 1171); conditions: higher = more signal, called active from +8 up or from −8 down
Further: test concentration not given here.

SMILES: C=C(CCCC)/C(=C/C[C@@H](OC(=O)c1ccncc1)c1ccccc1OCCO)c1cc(C(=O)OC)ccc1OC
- z-score [1]: 0.0198
- z-score [2]: 0.725
- z-score [3]: 0.949
- z-score [4]: -3.26
- z-score [5]: -3.93
- z-score [6]: 2.84
- z-score [7]: -0.188 (inactive)
- z-score [8]: -0.497
- z-score [9]: -1.14
- z-score [10]: 0.17 (inactive)

SMILES: CC(C)NC(=O)[C@@]1(Cc2ccccc2I)c2ccccc2C(=O)N(Cc2ccccc2C(F)(F)F)[C@H]1c1ccc(CO)cc1
- z-score [1]: 0.325
- z-score [2]: 1.77
- z-score [3]: 0.289
- z-score [4]: -1.43
- z-score [5]: -1.66
- z-score [6]: 0.347
- z-score [7]: 0.536 (inactive)
- z-score [8]: -0.476
- z-score [9]: 0.749
- z-score [10]: 0.444 (inactive)

SMILES: CCOC(=O)C[C@H]1[C@H](OC(=O)Cc2ccc3c(c2)OCO3)[C@@H](NC(=O)c2ccccc2)c2cc(OCCCO)ccc2N1C(=O)c1ccc2ccccc2n1
- z-score [1]: 1.86
- z-score [2]: 1.08
- z-score [3]: 1.8
- z-score [4]: -0.198
- z-score [5]: -0.243
- z-score [6]: 1.12
- z-score [7]: 0.607 (inactive)
- z-score [8]: -0.156
- z-score [9]: -0.178
- z-score [10]: -1.38 (inactive)

SMILES: CC1=C2[C@@H](CCc3ccccc3)OB(O)C[C@@H]2[C@@H]2C(=O)C=CC(=O)[C@@H]2C1
- z-score [1]: -0.223
- z-score [2]: 0.36
- z-score [3]: -0.63
- z-score [4]: -3.38
- z-score [5]: -3.64
- z-score [6]: -3.63
- z-score [7]: -1.5 (inactive)
- z-score [8]: -1.12
- z-score [9]: -2.78
- z-score [10]: -0.247 (inactive)

SMILES: C=CCN1C(=O)[C@@]2(O[C@@H](CCO)[C@H]([Si](C)(C)c3ccc(OC)cc3)[C@H]2C)c2cc(NC(=O)[C@H](C)O)ccc21
- z-score [1]: 0.174
- z-score [2]: 0.178
- z-score [3]: -2.92
- z-score [4]: -2.69
- z-score [5]: -4.41
- z-score [6]: 1.89
- z-score [7]: 0.18 (inactive)
- z-score [8]: -0.872
- z-score [9]: -1.09
- z-score [10]: -2.25 (inactive)

SMILES: [N-]=[N+]=NCc1ccccc1C[C@]1(C(=O)NCCN2CCOCC2)N=C(c2ccc(OCCCO)cc2)O[C@H]1c1ccccc1
- z-score [1]: 0.112
- z-score [2]: 0.117
- z-score [3]: -0.493
- z-score [4]: -0.338
- z-score [5]: -1.06
- z-score [6]: 0.871
- z-score [7]: 0.469 (inactive)
- z-score [8]: -0.636
- z-score [9]: -0.54
- z-score [10]: 1.29 (inactive)

SMILES: COc1ccccc1CN1C(=O)c2ccccc2[C@@H](C(=O)NCC(C)C)[C@@H]1c1ccc(CO)cc1
- z-score [1]: 0.467
- z-score [2]: 0.796
- z-score [3]: 0.306
- z-score [4]: 0.869
- z-score [5]: -2.01
- z-score [6]: 0.962
- z-score [7]: -1.09 (inactive)
- z-score [8]: 0.398
- z-score [9]: 0.544
- z-score [10]: -0.624 (inactive)

SMILES: CC(C)C(CO)N1C(=O)[C@@H]2[C@H]3C(=O)OCC=C[C@H]3OC23C=CCN(CCN2CCOCC2)C(=O)[C@@H]13 (stereo not given in full)
- z-score [1]: -0.334
- z-score [2]: -0.347
- z-score [3]: -0.434
- z-score [4]: -0.201
- z-score [5]: 0.372
- z-score [6]: -0.982
- z-score [7]: -0.648 (inactive)
- z-score [8]: 0.237
- z-score [9]: 0.105
- z-score [10]: -0.324 (inactive)

SMILES: C=CCC(OC(C)=O)[C@@H]1[C@@H](N(Cc2ccc(-c3ccccc3)cc2)C(=O)Cc2ccc(OC)cc2)c2cc(OCCCO)ccc2N1C(=O)c1ccc(-c2ccccc2)cc1 (stereo not given in full)
- z-score [1]: 0.817
- z-score [2]: 0.397
- z-score [3]: 1.3
- z-score [4]: 0.366
- z-score [5]: 0.368
- z-score [6]: 3.34
- z-score [7]: 0.269 (inactive)
- z-score [8]: 0.298
- z-score [9]: 0.494
- z-score [10]: 1.21 (inactive)

SMILES: N#Cc1ccc(NN2C(C(O)c3ccccc3)C=CC3C(=O)N(c4ccccc4)C(=O)C32)cc1 (stereo not given)
- z-score [1]: -1.14
- z-score [2]: -0.173
- z-score [3]: 0.216
- z-score [4]: -0.861
- z-score [5]: -0.32
- z-score [6]: -0.782
- z-score [7]: -0.182 (inactive)
- z-score [8]: 0.0989
- z-score [9]: 0.976
- z-score [10]: -0.331 (inactive)

SMILES: COc1ccc([Si](C)(C)[C@@H]2[C@@H](CCO)O[C@]3(C(=O)N(Cc4ccccc4)c4ccc(N5C(=O)COc6ccccc65)cc43)[C@H]2C)cc1
- z-score [1]: -1.4
- z-score [2]: 0.155
- z-score [3]: -1.08
- z-score [4]: -2.24
- z-score [5]: -0.0589
- z-score [6]: 0.102
- z-score [7]: 0.222 (inactive)
- z-score [8]: -0.741
- z-score [9]: -0.857
- z-score [10]: -0.177 (inactive)

SMILES: C#CCNS(=O)(=O)N(C)C
- z-score [1]: -0.277
- z-score [2]: -0.738
- z-score [3]: 0.759
- z-score [4]: 0.716
- z-score [5]: -0.227
- z-score [6]: 0.563
- z-score [7]: 0.48 (inactive)
- z-score [8]: 0.0262
- z-score [9]: -0.777
- z-score [10]: 0.943 (inactive)

SMILES: C=C(/C(=C/C[C@@H](OC(=O)c1ccncc1)c1cccc(OCCO)c1)c1cc(C(=O)OC)ccc1OC)C(C)C
- z-score [1]: 1.49
- z-score [2]: 0.358
- z-score [3]: 1.21
- z-score [4]: -2.98
- z-score [5]: -2.77
- z-score [6]: 2.71
- z-score [7]: 0.544 (inactive)
- z-score [8]: -0.303
- z-score [9]: -1.02
- z-score [10]: 0.804 (inactive)

SMILES: CCOC(=O)C1=CC[C@@H](c2ccccc2)N(S(=O)(=O)c2ccc(C)cc2)[C@H]1C=C(C)C
- z-score [1]: -1.36
- z-score [2]: -1.2
- z-score [3]: -1.01
- z-score [4]: -1.33
- z-score [5]: -0.89
- z-score [6]: 4.57
- z-score [7]: -0.638 (inactive)
- z-score [8]: -1.01
- z-score [9]: -1.79
- z-score [10]: 1.26 (inactive)

SMILES: CO[C@H]1O[C@H](CO)[C@@H](OC(=O)c2ccc(Br)cc2)[C@@H]2OC(=O)[C@H](Cc3cccc(Br)c3)C/C=C/C[C@@H](Cc3cccc(Br)c3)C(=O)O[C@@H]12
- z-score [1]: -0.0692
- z-score [2]: 1.09
- z-score [3]: -0.542
- z-score [4]: -1.82
- z-score [5]: -3.5
- z-score [6]: -3.52
- z-score [7]: -0.442 (inactive)
- z-score [8]: 0.229
- z-score [9]: -0.698
- z-score [10]: -0.932 (inactive)

SMILES: CC1CC/C=C\[C@H]2OC34C=CCN(c5ccc(Cl)cc5)C(=O)[C@H]3N(C(CO)C(C)C)C(=O)[C@]4(C)C2C(=O)O1 (stereo not given in full)
- z-score [1]: 0.109
- z-score [2]: -1.06
- z-score [3]: 0.453
- z-score [4]: 0.955
- z-score [5]: -0.105
- z-score [6]: -0.174
- z-score [7]: -0.21 (inactive)
- z-score [8]: -0.362
- z-score [9]: 0.00224
- z-score [10]: -0.392 (inactive)

SMILES: COCCOC(=O)N1C(=O)[C@@]2(c3cc(C#Cc4ccc(OC)cc4)ccc31)[C@H](C(N)=O)[C@H]1C(=O)O[C@H](c3ccccc3)[C@H](c3ccccc3)N1[C@@H]2c1ccc(OCCO)cc1
- z-score [1]: -1.42
- z-score [2]: 0.879
- z-score [3]: -0.656
- z-score [4]: -1.79
- z-score [5]: -2.31
- z-score [6]: -1.59
- z-score [7]: 2.52 (inactive)
- z-score [8]: -0.57
- z-score [9]: -1.39
- z-score [10]: 0.676 (inactive)

SMILES: COc1cccc(C)c1NC(=O)O[C@H]1[C@H](OC(=O)Nc2ccccc2)[C@H](OC(=O)Nc2ccccc2)[C@@H](OC)O[C@@H]1CO
- z-score [1]: -1.09
- z-score [2]: 0.93
- z-score [3]: -1.1
- z-score [4]: -2.53
- z-score [5]: -2.81
- z-score [6]: 0.321
- z-score [7]: 0.306 (inactive)
- z-score [8]: -1.1
- z-score [9]: 0.268
- z-score [10]: -2.57 (inactive)

SMILES: COc1ccc([Si](C)(C)[C@H]2[C@H](CC(=O)N3CCC[C@H]3CO)O[C@@]3(C(=O)N(Cc4ccc(N5C(=O)c6cccc7cccc5c67)cc4)c4ccccc43)[C@@H]2C)cc1
- z-score [1]: -0.706
- z-score [2]: 0.867
- z-score [3]: -0.154
- z-score [4]: -2.87
- z-score [5]: -4.2
- z-score [6]: 2.16
- z-score [7]: 1.44 (inactive)
- z-score [8]: -1.1
- z-score [9]: 0.28
- z-score [10]: -1.28 (inactive)

SMILES: Cc1cc(C)c(C(O)C2C=CC3C(=O)N(c4ccccc4)C(=O)C3N2Nc2ccccc2)c(C)c1 (stereo not given)
- z-score [1]: 0.479
- z-score [2]: -1.35
- z-score [3]: 1.37
- z-score [4]: 0.541
- z-score [5]: 0.281
- z-score [6]: -1.21
- z-score [7]: -0.422 (inactive)
- z-score [8]: -0.225
- z-score [9]: -0.425
- z-score [10]: -0.825 (inactive)

SMILES: COC(=O)C(CC#Cc1ccc2c(c1)[C@]1(C(=O)N2)[C@H](c2ccc(O)cc2)N2[C@H](c3ccccc3)[C@H](c3ccccc3)OC(=O)[C@H]2[C@@H]1C(N)=O)C(=O)OC
- z-score [1]: 1.43
- z-score [2]: -0.0866
- z-score [3]: 0.188
- z-score [4]: 0.244
- z-score [5]: 0.728
- z-score [6]: 1.44
- z-score [7]: 0.673 (inactive)
- z-score [8]: -0.846
- z-score [9]: -0.0448
- z-score [10]: 1.42 (inactive)
